This is part of a sample that, as a whole, favours compounds with a hit. Of some 79,000 tested, about 15% had one in any assay. Calls of active or inactive are those of the source. Cut-off read from the data, not from the text of the source: active = growth inhibition above about 70%; inactive = the rest.
Experiments:
[1] = NCI Yeast Anticancer Drug Screen. Data for the rad50 strain (AID 155);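 note: 0% = growth of vehicle-only cultures of the same strain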; details: S. cerevisiae rad50 strain growth inhibition; at 50.0 µM; hits give high values
Summary of the method: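 Cells are treated with compound, grown, and their growth is then scored against vehicle-only cultures of the same repair-deficient yeast strain.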

[2] = NCI Yeast Anticancer Drug Screen. Data for the mec2-1 strain (AID 157); details: S. cerevisiae mec2-1 strain, at 50.0 µM, hits give high values
Summary of the method: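 Growth inhibition is read against vehicle-treated controls after compound exposure of the mec2-1 yeast strain, which is defective in DNA damage repair or cell cycle control.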

[3] = NCI Yeast Anticancer Drug Screen. Data for the sgs1 mgt1 strain (AID 161);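 note: 0% = growth of cultures given vehicle only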; details: S. cerevisiae sgs1 mgt1 strain, at 50.0 µM, hits give high values
Summary of the method: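 This yeast growth screen uses a strain with defined DNA-repair lesions; compound-treated growth is compared with vehicle-treated growth.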

[4] = NCI Yeast Anticancer Drug Screen. Data for the cln2 rad14 strain (AID 165);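 note: 0% = growth equal to vehicle treated cultures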; details: S. cerevisiae cln2 rad14 strain, at 50.0 µM, hits give high values
Summary of the method: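 Growth inhibition, relative to vehicle-treated controls, is the read-out. The test organism is a yeast strain with defined genetic alterations, cln2 rad14.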

[5] = NCI Yeast Anticancer Drug Screen. Data for the bub3 strain (AID 167); details: S. cerevisiae bub3 mutant strain, at 50.0 µM, hits give high values
Summary of the method: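 Part of a panel of yeast mutants defective in DNA damage repair or cell cycle regulation. Each strain is grown with compound, and inhibition is calculated relative to solvent-treated cultures.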

[6] = NCI Yeast Anticancer Drug Screen. Data for the mlh1 rad18 strain (AID 175); details: S. cerevisiae mlh1 rad18 strain growth inhibition; at 50.0 µM; hits give high values
Summary of the method: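 Cells of a genetically altered yeast strain, deficient in DNA damage repair, were treated with compound. Their growth was then compared with that of vehicle-treated cultures to give inhibition.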

Measured: growth inhibition

Oc1cccc2cccnc12.[Cr]
inactive: [1] 6% | [2] -0.65% | [3] -7.65% | [4] -7% | [5] -16.9% | [6] -9.65%

ClCCCCCCCCCCCl
inactive: [1] 10.9% | [2] -2.55% | [3] -13.2% | [4] -11.8% | [5] -15.2% | [6] -8.8%

O=C(O)c1cc[c]([Hg][S]c2ncnc3nc[nH]c23)cc1
active: [1] 99% | [2] 98.3% | [3] 98.6% | [4] 98.2% | [5] 97.5% | [6] 98.9%

CO[C@H]1C=C[C@@]23c4cc5c(cc4CO[C@]2(O)CN(C)[C@H]3C1)OCO5
inactive: [1] -16.2% | [2] -1.35% | [3] -10.8% | [4] -1.35% | [5] 1.8% | [6] -41%

CN1C2CCC1CC(OC(=O)C1CCC(C(=O)OC3CC4CCC(C3)N4C)(c3ccccc3)c3ccccc31)C2 (stereo unspecified)
inactive: [1] -45% | [2] -23.9% | [3] -35.3% | [4] -29.9% | [5] -34.4% | [6] -36.7%

CCC[CH2][Sn]([CH2]CCC)([CH2]CCC)[CH2]CC(=O)OC
active: [1] 99.5% | [2] 99.4% | [3] 99.5% | [4] 99.3% | [5] 99% | [6] 99.5%

O=C(COc1ccc(Cl)c(Cl)c1)Nc1ccc[n+](Cc2ccc(Cl)c(S(=O)(=O)F)c2)c1
active: [1] 98.2% | [2] 90.7% | [3] 95.3% | [4] 79.3% | [5] 78.2% | [6] 98.5%

CC([NH-])C[NH-].CC([NH-])C[NH-].[Co].[NH2-].[NH2-] (stereo unspecified)
inactive: [1] -10% | [2] -6.5% | [3] 6.15% | [4] -41.2% | [5] 35.2% | [6] 18.4%

CCOP(=S)(N/N=C/c1ccc(C)s1)OCC
inactive: [1] -19.3% | [2] -27.2% | [3] 5.45% | [4] -12.3% | [5] 7.65% | [6] -30.8%

CCN(CC)C(=S)SCc1ccccc1OC(=O)NC
inactive: [1] -4.35% | [2] -8.6% | [3] 7.2% | [4] -43.5% | [5] 33.1% | [6] -5.95%

CC(=O)SCCC(NC(=S)Nc1ccccc1)P(=O)(Oc1ccccc1)Oc1ccccc1 (stereo unspecified)
inactive: [1] -17.9% | [2] 10.3% | [3] 8.35% | [4] -11.9% | [5] -7.1% | [6] -10.3%

CC(=O)c1ccccc1O.[Cr]
inactive: [1] 3.05% | [2] -32.3% | [3] 19.3% | [4] 3.75% | [5] -18.3% | [6] 21.2%

CN1CNC2C(=O)CCC2c2ccccc21 (stereo unspecified)
inactive: [1] -12.2% | [2] -39.8% | [3] -21.3% | [4] -7.4% | [5] -28.9% | [6] -9.1%

C=CC[As](=O)(O)c1ccccc1Cl
active: [1] 96% | [2] 99.5% | [3] 99.5% | [4] 84.2% | [5] 98.3% | [6] 99%

CCCCCCCCCCC(O)C1CCC(C(O)CCC(O)C2CCC(CCCCCCC[C@H](O)CC3=C[C@@H](C)OC3=O)O2)O1 (stereo partly specified)
inactive: [1] 31.4% | [2] 6.55% | [3] 1.55% | [4] 12.9% | [5] 19.1% | [6] 27.2%

Cc1ccc(SP(=S)(Sc2ccc(C)cc2)Sc2ccc(C)cc2)cc1
inactive: [1] 11.7% | [2] -65.8% | [3] -4.15% | [4] -29.9% | [5] -12.2% | [6] 10%

N#Cc1ccc(CCl)cc1
inactive: [1] 39.1% | [2] 7.55% | [3] 7.45% | [4] -6.05% | [5] 2.95% | [6] 41.7%

COc1ccc(NC2=NCCO2)c2ccccc12
inactive: [1] -11.9% | [2] -42.3% | [3] -31.1% | [4] -0.3% | [5] -13.4% | [6] -20.9%

OCC(O)C(O)C(O)C1C[O][Sb][O]1 (stereo unspecified)
inactive: [1] 0.85% | [2] 3.6% | [3] 7.85% | [4] -11.2% | [5] -2.85% | [6] 8.2%

Cc1nn[n-]n1.N.N.N.N.N.[Cl-].[Co+3]
inactive: [1] 4.25% | [2] 6.3% | [3] 22.1% | [4] 27.9% | [5] 9.6% | [6] 13.1%

CCOC(=O)Oc1c(Cl)cc(S(=O)(=O)F)cc1Cl
active: [1] 99.6% | [2] 99.8% | [3] 99.6% | [4] 99.5% | [5] 99.7% | [6] 99.5%

From PubChem BioAssay (NCI)
